The panel holds about 83,000 compounds, 20% with a hit somewhere; the sample as a whole holds those more often.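 How to read the values: 0–100, growth inhibition (40 = 60% inhibited); 0, no net growth; -100 to 0, cell death (-40 = 40% of starting cells died; -100 = all dead).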 Unmarked numbers belong to inactive results. The source made the active and inactive calls.
These compounds were tested on A498 renal (assay: NCI-60 one-dose screen, 48 h (100 = growth as untreated, 0 = no growth, -100 = all killed)). Settings: 10 µM.
Protocol: Growth inhibition of the A498 human tumor cell line is measured as a screen for anti-cancer activity. Cells are grown in 96 well plates and exposed to the test compound for 48 hours. Compounds are tested at a single concentration, which is 10^-5 M for most compounds. The reported endpoint is percent growth (GI% or GIPRCNT), where numbers from 0 - 100% represent growth inhibition, and numbers from -100% - 0 represent cell death. For example, a value of 40 represents 60% growth inhibition. A value of 0 means no net growth occurred over the course of the experiment. A value of -40 indicates 40% of cells at the beginning of the experiment died by the end of the experiment. A value of -100 means all cells are dead at the end of the experiment.
NCI-60 Human Tumor Cell Lines Screen was performed using the standard one-dose NCI protocol, which is described in more detail at https://dtp.cancer.gov/discovery_development/nci-60/default.htm.
Compounds with GIPRCNT values below 10 were considered active. Activity score was based on GIPRCNT using the following formula: […]
Score is 0 for GIPRCNT values of 100 or above, 50 for GIPRCNT values of 0, and 100 for GIPRCNT values of -100.

Compound	growth
Nc1c(C(=O)Nc2cccc(F)c2)sc2nc3c(cc12)C(=O)CCC3	-12.1% (active)
COc1cc(Cc2cc(-c3ccc(Cl)cc3)n[nH]c2=O)ccc1O	104%
Cc1ccc(C(=O)N2C/C(=C/c3ccc(F)cc3)C(=O)/C(=C/c3ccc(F)cc3)C2)cc1	93.5%
N#Cc1ncc(-c2cc(F)c(F)c(F)c2)c(NC2CCCCCC2)n1	52.2%
O=[N+]([O-])c1cccc(N=Cc2ccc3c(c2)OCO3)c1	118%
CNc1ncc(-c2ccc(C(F)(F)F)cc2)c(NC2CCCCCC2)n1	83.4%
CCCCCCCCCCCCCC[n+]1ccc(C(N)=O)cc1	52.3%
N#Cc1ncc(-c2ccc(C(F)(F)F)cc2)c(NCc2cc(C(F)(F)F)cc(C(F)(F)F)c2)n1	15.3%
COc1ccc(S(=O)(=O)NCCCNc2nccc(-c3c(-c4ccc(F)cc4)nc4sccn34)n2)cc1	58.5%
Fc1ccc(-c2nnc(-c3c(-c4ccc(F)cc4)nc4ccccn34)o2)cc1	62%
COc1ccc(C2=NN(C(=O)c3ccc(S(C)(=O)=O)cc3)C(c3ccc(OC)c(OC)c3)C2)c(OC)c1 (stereo not given)	98.5%
CC1CN(Cc2ccccc2)C(=O)NC1=O (stereo not given)	121%
N=C(N)c1ccc(-c2ccc(-c3ccco3)o2)cc1	33.3%
CCOC(=O)CNC(=O)CCCCSc1ncnc2nc[nH]c12	124%
CCCCCCCCCCCCCCCC(=O)OC1[C@@H](OC(=O)CCCCCCCCCCCCCCC)[C@@H](C(=O)N[C@@H](CCCCN)C(=O)OC)O[C@H]1n1cnc2c(=O)[nH]c(NC(=O)C(C)C)nc21 (stereo not given in full)	98.1%
CN(C)CCN=c1nc2c(c(N)n1-c1ccccc1)c(=S)n(-c1ccccc1)c(=S)n2-c1ccccc1	40.3%
O=C(Nc1cccc(Br)c1)c1cc(=O)[nH]c2ccccc12	111%
COc1ccc(-c2nc3sc(-c4ccccc4)c(-c4ccccc4)n3c2/C=C/C(=O)c2ccccn2)cc1	96.1%
c1ccc([I+]c2ccccc2)cc1	65%
COc1cc(-c2nn3c(/C=C4/C(=O)Nc5ccccc54)c(-c4ccc(C)cc4)nc3s2)cc(OC)c1OC	98.9%

Compound	growth
CN(C)CC(O)c1ccc2cc(Br)c3ccccc3c2c1 (stereo not given)	23.9%
COc1ccc2c(c1)sc1nc(-c3ccccc3)c(-c3ccsc3)n12	-7.5% (active)
Cn1c([N+](=O)[O-])cnc1/C=C1\Oc2cc(Cl)ccc2C1=O	57.4%
COc1cc(Nc2ccnc(NCCCNc3ccnc4cc(Cl)ccc34)n2)cc(OC)c1	14.9%
COc1ccc(OC)c(NC(=O)c2sc3nc4c(cc3c2N)C(=O)CCC4)c1	3.5% (active)
CCOC(=O)C(=Cc1ccc(Br)cc1)C(=O)OCC	-12.6% (active)
Clc1cc2c(c(CSc3nc4ccccc4n4cccc34)c1)OCOC2	102%
Clc1cccc(-c2nc(-c3cccs3)no2)c1	93.1%
c1ccc(C(NC2CC3CCC2C3)c2ccccc2)cc1 (stereo not given)	116%
C=C(NC(=O)C(=C)NC(=O)c1csc(C2=NC3c4csc(n4)C4NC(=O)c5csc(n5)C(C(C)(O)C(C)O)NC(=O)C5CSC(=N5)/C(=C/C)NC(=O)C(C(C)O)NC(=O)c5csc(n5)C3(CC2)NC(=O)C(C)NC(=O)C(=C)NC(=O)C(=C)NC(=O)C(C(C)C)NC2C=Cc3c(C(C)O)cc(nc3C2O)C(=O)OC4C)n1)C(N)=O (stereo not given)	-30.3% (active)
Clc1ccc(Nc2ccnc(NCCCNc3ccnc4cc(Cl)ccc34)n2)cc1	-4.52% (active)
COc1ccc(-c2cc(/C=C/C(=O)c3cc(OC)c(OC)c(OC)c3)[nH]n2)cc1OC	-2.03% (active)
CN(C)CCN1C(=O)c2cccc3cc(N)cc(c23)C1=O	41.8%
COc1cccc(NC(=O)c2sc3nc4c(cc3c2N)C(O)CCC4)c1 (stereo not given)	-7.35% (active)
COc1cc(NC(=O)CSc2nc3ccccc3c(=O)n2CCc2ccccc2)cc(OC)c1OC	-21.8% (active)
Cc1ccc(-c2nc(/C=C3/C(=O)N(C)c4ccc(F)cc43)c3ccccn23)cc1	95.9%
COc1ccc(-c2nn(-c3cccc(NC(=O)Nc4cc(C(F)(F)F)cc(C(F)(F)F)c4)c3)cc2-c2ccncc2)cc1Cl	-16.5% (active)
CCN(CC)CCSCCN(CC)CC	89.4%
CCCC(F)C(=O)O (stereo not given)	98.5%
CC(=O)c1cc(Br)ccc1O	106%

— PubChem BioAssay (NCI)
